FMDV antiviral: High Throughput Screening for Foot and Mouth Disease Virus Antivirals; FMDV antiviral cell-based qHTS; Potency, µM (titrated, usually from 57.9 µM), hits mostly inhibitors; actives 1.2% (n = 410,000); AID 1159524, 2015; calls by dose curve; tested in HEK293T cells; note: read-out not given here; nearly all actives have a fitted effect of over 45% in size
LASV entry inh: qHTS for Inhibitors of binding or entry into cells for Lassa Virus; Potency, µM (series often up to 37.9 µM), usual class: inhibitors; Lassa virus pseudotype entry inhibition, cell reporter; actives 1.2% (n = 300,000); calls by dose curve; tested in HEK293 cells; note: nearly all actives have a fitted effect of over 50% in size
Shiga inhibitor: A qHTS for Small Molecule Inhibitors of Shiga Toxin; Vero cells, Shiga toxin protein synthesis inhibition reporter; inhibition, % at 38.7 µM; actives 9.2% (n = 290,000); in the data active = inhibition mostly above about 28%, no sharp cut-off; inactive = mostly below about 43%
HCV inh: qHTS Assay for Inhibitors of Hepatitis C Virus (HCV). Huh7.5.1 HCVcc-Cre infection, luciferase reporter, 44 h. Potency, µM (titrated, usually from 41.8 µM), hits mostly inhibitors. actives 3.4% (n = 340,000). AID 651820, 2012; active = well fitted inhibition curve with a large enough effect; inconclusive = small, poorly fitted or top-dose-only effect, or another doubt; inactive = no such curve, though single readings can be large or run the other way
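Infectious HCV cell culture screen: compound-treated cells (1,000/well, pre-plated 4 h) are infected with HCVcc-Cre at roughly 0.5 moi and grown 44 h. Infection is quantified by luciferase signal after 15 min substrate incubation at room temperature.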
MARV entry inh: qHTS for inhibitors of binding or entry into cells for Marburg Virus | Marburg virus pseudotyped entry inhibition, cell reporter | Potency, µM (highest dose often 37.8 µM), actives largely listed as inhibitors | actives 1.8% (n = 300,000) | AID 540276, 2011; calls by dose curve; tested in HEK293 cells
CHX counter: Cycloheximide Counterscreen for Small Molecule Inhibitors of Shiga Toxin | actives 12% (n = 300,000) | max response, % | cell reporter, cycloheximide protein synthesis inhibition counterscreen; in the data active = max response mostly above about 13%, no sharp cut-off; inactive = mostly below about 14%; note: read at 38.3 µM for the half of the compounds with a filed dose
Hits are given with their value; - = inactive; ? = inconclusive; . = no result shown. In the library only some 13% were active in any assay of this set; here they are far more common.

SMILES	FMDV antiviral	LASV entry inh	Shiga inhibitor	HCV inh	MARV entry inh	CHX counter
Cc1cc(C(=O)Nc2ccc(C(C)C)cc2)c2c(C)nn(-c3ccccc3)c2n1	-	?	.	.	.	.
Cc1ccc(C)n1-c1cccc(S(=O)(=O)N2CCOCC2)c1	-	?	-	-	-	-
COc1ccccc1CN1CC(C(=O)N(C)Cc2ccc(C)o2)CCC1=O (stereo unspecified)	-	.	-	-	.	22
CC(C)(C)c1ccc(C(=O)Nc2nnc(C3=COCCO3)o2)cc1	-	-	-	-	-	-
O=C(CNc1cccc(F)c1)N1CCc2ccccc2C1	-	.	126	-	.	62
CCOC(=O)c1ccc2nc(C)c(CCC(C)=O)c(Cl)c2c1	-	?	92.6	-	-	38.9
Cc1nc([N+](=O)[O-])c(Br)n1CC(=O)c1ccc2ccccc2c1	22µM	?	-	10µM	18µM	-
Cc1ccc(S(=O)(=O)N(C)C)cc1NC(=O)COC(=O)Cc1ccc(Br)cc1	-	-	-	-	?	-
Cc1ccc(S(=O)(=O)N2CCOCC2)cc1C(=O)Nc1ccc(C(N)=O)cc1	-	.	-	-	.	-
CC(=O)c1ccc(NC(=O)N2CCc3ccccc3C2)cc1	-	-	109	-	-	29
CC(/C=C\c1cccnc1)=C/C(=O)O	-	?	-	-	?	-
Cc1ccccc1-c1noc(-c2ccc(N3CCOCC3)c([N+](=O)[O-])c2)n1	-	-	.	.	-	.
COc1ccc(-c2c3c(=O)n(C)c(=O)n(C)c3cn2-c2cccc(N)c2)cc1	-	?	.	.	-	.
COC(=O)c1cnn(-c2ccc(C(=O)Nc3ccc(C(C)=O)cc3)cc2)c1N	-	-	.	.	.	.
Cc1noc2ncnc(Sc3ccccc3Cl)c12	39.8µM	?	-	?	-	-
C=C(C(=O)c1ccccc1)C(NC(C)(C)C)c1ccccc1 (stereo unspecified)	10µM	?	.	3.55µM	?	.
COc1ccc(OC)c(Nc2ncnc3sccc23)c1	-	.	-	?	.	15
O=C(c1cccc(S(=O)(=O)NCc2ccccc2)c1)N1CCN(c2ccccc2Cl)CC1	-	.	.	11µM	-	.
O=C1Nc2cc(C(=O)NCCCN3CCOCC3)ccc2S/C1=C/c1ccccc1F	?	.	-	8.91µM	.	-
Cc1ccc2c(CN3CCC(C)CC3)cc(=O)oc2c1C	-	.	123	-	.	55
O=S(=O)(Nc1cccc2cccnc12)c1ccc(Br)s1	.	.	-	.	.	-
Cc1ccc(C(=O)c2ccc(C)cc2)cc1	-	-	78.8	-	-	40.4
Cc1nc2ccccc2c2oc(C(=O)N3CCCC(C)C3)cc12 (stereo unspecified)	-	.	-	-	.	14.8
CC(C)N1CCN(Cc2cccc(-c3ccco3)c2)CC1CCO (stereo unspecified)	-	-	-	-	?	-
Cc1nc(Cl)c2c(n1)NC(=O)CO2	-	.	-	-	.	-
SMILES	FMDV antiviral	LASV entry inh	Shiga inhibitor	HCV inh	MARV entry inh	CHX counter
Cc1cc(C)c2nc(NNC(=O)c3cc(-c4cccs4)nc4ccccc34)sc2c1	?	?	-	10µM	?	-
COc1ccc(CCN2CC(C(=O)N(C)Cc3ccc(C)o3)CCC2=O)cc1 (stereo unspecified)	-	?	74	-	?	38
CCOC(=O)N1CCN(CC(c2ccccc2)c2ccccc2)CC1	-	.	.	-	.	-
COc1ccc(-c2csc(Nc3ccccn3)n2)cc1OC	-	?	67	8.9µM	?	37
COc1ccc(N2CCN(C(=O)NC34CC5CC(CC(C5)C3)C4)CC2)cc1	-	-	-	?	-	-
CCOC(=O)c1cnc2ccc(C)cc2c1N(C)Cc1ccccc1	-	?	-	-	?	-
O=C1Nc2cccnc2N(C(=O)CCl)c2ccccc21	?	?	-	16µM	?	-
COc1ccc(C(=O)NC(=S)Nc2cccc(S(=O)(=O)N3CCOCC3)c2)cc1	-	?	-	14µM	-	-
COc1cccc(-c2noc(C(C)n3nc(C)c([N+](=O)[O-])c3C)n2)c1 (stereo unspecified)	-	?	-	-	?	17.9
Clc1ccc(CN2C3=NCCN3c3ccccc32)cc1	-	-	-	12.6µM	?	-
Cc1cccc(C(=O)O/N=C(\N)Cc2ccc([N+](=O)[O-])cc2)c1	-	?	-	?	?	-
O=C(CSc1cccs1)Nc1ccc2ccccc2c1	-	-	125	-	-	46
COc1cc(/C=C2\CCC(C3CCCC3)C2=O)cc(OC)c1OC (stereo unspecified)	-	-	-	-	?	-
Cc1cc(NC(=O)c2cc(C(C)C)on2)no1	-	-	67	-	-	48
Cc1nn(-c2ccccc2)c(OC(=O)C(C)C)c1Sc1ccccc1	-	-	.	.	?	.
Cc1ccc2c(c1)C=CC(C)N2C(=O)c1ccccc1 (stereo unspecified)	-	-	-	-	-	-
Cc1ccc(C(=O)OCC(=O)NCc2ccccc2)cc1S(=O)(=O)N1CCCCC1	-	.	.	-	.	.
COc1cccc(NS(=O)(=O)c2ccc3c(c2)NC(=O)C(C)S3)c1 (stereo unspecified)	-	.	-	?	.	-
c1ccc(COc2ccc(Oc3nc(N4CCCCC4)nc(N4CCOCC4)n3)nn2)cc1	-	5.8µM	-	-	?	-
CCC(=O)Oc1ccc2c(C)c(Cl)c(=O)oc2c1	-	-	-	-	-	-
CC1=C(C(N)=O)C(c2cccs2)n2nc(-c3cccc(Cl)c3)nc2N1 (stereo unspecified)	-	-	-	-	-	-
O=C1C(=Cc2ccccc2Cl)CCc2ccccc21	-	.	.	.	.	.
N=c1c2c(n(Cc3ccccc3)c3c1CCC3)CCC2	?	1.58µM	-	?	?	-
Cc1ccc(-c2cc(C(=O)NCc3ccco3)c3ccccc3n2)s1	-	-	-	?	?	9.3
c1ccc(CSc2ncnc3ccccc23)cc1	-	-	-	?	?	-
O=C(N/N=C/c1ccncc1)c1ccccc1OCc1ccc(Br)cc1	-	?	-	?	?	-
Cc1ccc(Nc2ncnc3sccc23)c(C)c1	-	?	62	-	-	15
C/C(=N\NC(=O)c1cc2ccccc2cc1O)c1cccs1	-	?	80	-	?	37
Cc1ccccc1OCCN1C(=O)C(=O)c2cccc(C)c21	-	-	-	?	?	-
O=C(N1CCOCC1)C12CC3CC(C1)CC(C(=O)N1CCOCC1)(C3)C2	-	-	-	-	-	-
